Hits are enriched below; roughly 5.3% of the tested compounds scored in any of these assays.
BAZ2B block: BAZ2B (human) inhibition. Q9UIF8. hit rate 4.4% among 360,000. Potency, µM (doses to about 114 µM), for the others: at the top dose activity change, negative = inhibition, usual class: inhibitors. AID 504333. AlphaScreen BAZ2B-H3K14Ac peptide displacement; note: potency is the fitted concentration of half-maximal effect; % is set by controls: 0 for no effect and ±100 for the full control effect; nearly all actives have a fitted effect of over 60% in size
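Protein-peptide AlphaScreen: BAZ2B 50 nM, b-H3K14Ac 50 nM, 1x PBS pH 7.4 + 0.01% Tween-20. Preincubation 30 min RT; cpd 30 min RT (top 110 uM); beads 20 min RT, light-protected.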
JMJD2A Tudor: inhibitors of human JMJD2A Tudor domain; O75164; AlphaScreen JMJD2A-Tudor / H3K4me3 peptide binding; Potency, µM (series often up to 114 µM), without a hit: top-dose activity change, negative = inhibition, hits mostly inhibitors; hit rate 4.4% among 390,000; AID 504339; note: potency is the fitted concentration of half-maximal effect; % is set by controls: 0 for no effect and ±100 for the full control effect; nearly all actives have a fitted effect of over 50% in size
CtBP-E1A inh: inhibitors of CtBP/E1A interaction; AlphaScreen GST-E1A/His-CtBP binding, 1536-well; stronger effect = lower value; activity change, % (concentration not given with the values); hit rate 0.49% among 340,000; AID 651724; in the data active = activity change below about -65%; inconclusive = mostly about -30% to -63%; note: % is set by controls: 0 for no effect and ±100 for the full control effect
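Homogeneous bead-based format: GST-tagged E1A captured on glutathione donor beads, His-tagged CtBP on nickel acceptor beads; compounds precede bead addition by 2 h at 37 °C.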
HP1b binding inh: inhibitors of HP1-beta chromodomain binding to methylated histone tails; P83916; AlphaScreen HP1-beta / biotin-H3K9me3 peptide binding; Potency, µM (top dose mostly 114 µM), inactives show top-dose activity change, negative = inhibition, most hits filed as inhibitors; hit rate 0.56% among 390,000; AID 540317; note: potency is the fitted concentration of half-maximal effect; nearly all actives have a fitted effect of over 70% in size
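AlphaScreen: HP1-beta (50 nM) preformed 30 min with biotin-H3(1-18)K9me3 peptide (50 nM) in PBS pH 7.4, 0.01% Tween-20. Compound added for 30 min at RT, then streptavidin donor/nickel chelate acceptor beads (10 ug/mL) for 30 min.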
TDP1 block: inhibitors of human tyrosyl-DNA phosphodiesterase TDP1; Potency, µM (doses to about 130 µM), without a hit: at the top dose activity change, negative = inhibition, usual class: inhibitors; hit rate 0.28% among 350,000; AID 485290; Q9NUW8; recombinant TDP1, AlphaScreen DNA substrate cleavage; note: potency is the fitted concentration of half-maximal effect; % is set by controls: 0 for no effect and ±100 for the full control effect; nearly all actives have a fitted effect of over 40% in size
Target sequence (Q9NUW8 whole entry, looked up): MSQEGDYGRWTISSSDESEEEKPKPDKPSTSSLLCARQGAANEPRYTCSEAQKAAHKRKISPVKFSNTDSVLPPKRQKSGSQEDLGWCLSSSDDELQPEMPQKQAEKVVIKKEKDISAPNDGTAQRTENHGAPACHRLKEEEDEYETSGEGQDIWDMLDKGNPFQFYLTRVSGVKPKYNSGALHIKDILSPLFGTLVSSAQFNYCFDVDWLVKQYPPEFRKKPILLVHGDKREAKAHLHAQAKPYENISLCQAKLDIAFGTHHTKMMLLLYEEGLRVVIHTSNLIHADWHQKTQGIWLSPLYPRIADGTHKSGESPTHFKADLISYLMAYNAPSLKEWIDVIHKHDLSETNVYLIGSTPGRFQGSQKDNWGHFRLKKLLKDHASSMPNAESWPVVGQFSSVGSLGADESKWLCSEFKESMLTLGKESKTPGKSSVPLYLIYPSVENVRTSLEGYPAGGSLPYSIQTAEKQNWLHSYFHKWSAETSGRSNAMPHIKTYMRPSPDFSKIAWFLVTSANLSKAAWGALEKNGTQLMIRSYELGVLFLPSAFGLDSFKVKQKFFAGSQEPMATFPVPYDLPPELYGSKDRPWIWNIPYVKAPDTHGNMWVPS
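Recombinant human Tdp1 (E. coli-expressed, 1 nM final) preincubated with compounds 15 min at room temperature, then 5'-biotin/3'-phosphotyrosine-FITC DNA substrate (15 nM final) added for 5 min. AlphaScreen beads (10 ug/ml final) added 10 min; cleavage lowers signal.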
Six1-Eya2 blk: blocks human Six1 binding to Eya2 | Q15475+O00167 | AlphaScreen GST-Six1/His-Eya2 binding, biochemical; stronger effect = lower value | activity change, % (no concentration beside the values) | hit rate 0.56% among 360,000; in the data active = activity change below about -65%; inconclusive = mostly about -30% to -63%; note: % is set by controls: 0 for no effect and ±100 for the full control effect
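GST-Six1 + His-Eya2 (5X stock: 250/500 nM); Tris pH 8.0, 300 mM NaCl, 0.05% BSA, 0.02% Tween 20; GSH donor/Ni acceptor beads; 1 h 37 °C dark; AlphaScreen readout.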
Active calls of the source: *; [ ] = another dose, or the depositor's remark. Unless noted, calls come from the whole dose curve; as a rule, active = well fitted inhibition curve with a large enough effect; inconclusive = small, poorly fitted or top-dose-only effect; inactive = no such curve, though single readings can be large or run the other way.

Screening Oc1ccc(N=Nc2ccccc2)cc1 returned BAZ2B block inconclusive, JMJD2A Tudor inconclusive, HP1b binding inh -10% and Six1-Eya2 blk -25.
`COc1ccccc1NC(=O)C1=C(C)Nc2nc(SCc3ccccc3)nn2C1c1cccnc1` (stereo not drawn) gave BAZ2B block 79µM*, JMJD2A Tudor -19%, HP1b binding inh 15% and TDP1 block 3%.
`Cc1cc(C)c(OCC(=O)N(Cc2ccc(N(C)C)cc2)CC2CCCO2)c(C)c1` (stereo not drawn) gave BAZ2B block 28µM*, JMJD2A Tudor 40µM*, HP1b binding inh inconclusive and TDP1 block 9%.
For Cc1ccc(N2CCN(C(=O)c3cn(C)c4ccc(S(=O)(=O)N(C)C5CCCCC5)cc4c3=O)CC2C)cc1 (stereo not drawn) the results were JMJD2A Tudor -7%, HP1b binding inh 10% and TDP1 block 2%.
Screening COc1ccc2cc(C(C)C(=O)OC(C)C)ccc2c1 (stereo not drawn) returned BAZ2B block 130%, JMJD2A Tudor 131%, CtBP-E1A inh 24, HP1b binding inh 166%, TDP1 block 79µM* and Six1-Eya2 blk 38.
CCOC(=O)C1=C(N)n2c(s/c(=C\c3ccco3)c2=O)=C(C(=O)OCC)C1c1ccco1 (stereo not drawn) was read as BAZ2B block 7.9µM*, JMJD2A Tudor inconclusive, CtBP-E1A inh -13, HP1b binding inh -18%, TDP1 block 3% and Six1-Eya2 blk -13.
`C=CCn1c(=O)c2c(nc(-c3ccccc3)n2C)n(C)c1=O` gave TDP1 block -1%.
Screening CCSc1nnc(NC(=O)CSc2sc3c(O)cc(=O)[nH]c3c2C#N)s1 returned BAZ2B block 79µM*, JMJD2A Tudor inconclusive, CtBP-E1A inh -15, HP1b binding inh -38%, TDP1 block 5% and Six1-Eya2 blk inconclusive.
For CCCn1nc([N+](=O)[O-])c(C(C#N)c2nc3ccccc3s2)c(Cl)c1=O (stereo not drawn) the results were BAZ2B block 10µM*, JMJD2A Tudor 16µM*, CtBP-E1A inh -25, HP1b binding inh 11µM*, TDP1 block 12% and Six1-Eya2 blk -29.
COc1cc(/C=C2\C(=N)N3N=C(S(C)(=O)=O)SC3=NC2=O)ccc1OC(=O)c1cccs1 was read as BAZ2B block 56µM*, JMJD2A Tudor -4%, HP1b binding inh 31%, TDP1 block -19% and Six1-Eya2 blk inconclusive.
Screening Cc1oc(C(=O)O)cc1COc1cccc2cccnc12 returned BAZ2B block 40µM*, JMJD2A Tudor 79µM*, CtBP-E1A inh -71*, HP1b binding inh 14% and Six1-Eya2 blk inconclusive.
COc1ccc(C=CC(=O)c2ccc([N+](=O)[O-])cc2)cc1 was read as JMJD2A Tudor -17%, CtBP-E1A inh 2, HP1b binding inh -12% and Six1-Eya2 blk 5.
Cc1ccc(S(=O)(=O)c2cn(Cc3ccccc3)c3cc(N4CCCC4)c(F)cc3c2=O)cc1 was read as BAZ2B block 3%, JMJD2A Tudor -29%, HP1b binding inh 44% and TDP1 block 1%.
CSc1ccc(CCNC(=O)c2cc3c(-c4ccccc4F)nn(C)c3s2)cc1 was read as BAZ2B block -6%, JMJD2A Tudor -28%, HP1b binding inh 9% and TDP1 block 9%.
CCc1cccc(CN2CCC(CNC(=O)Nc3ccc(Cl)cc3)CC2)c1 was read as BAZ2B block 50µM*, JMJD2A Tudor -19%, HP1b binding inh 27%, TDP1 block -4% and Six1-Eya2 blk 1.
CCn1c(-c2cccc(Br)c2)n[nH]c1=S was read as BAZ2B block 16%, JMJD2A Tudor 7.9µM*, CtBP-E1A inh -14, HP1b binding inh 0%, TDP1 block 8% and Six1-Eya2 blk 5.
Screening CCS(=O)(=O)NCCc1csc2nc(-c3ccc(OC)cc3)nn12 returned BAZ2B block 3%, JMJD2A Tudor 5%, HP1b binding inh 37% and TDP1 block 5%.
COc1cccc([C@@H]2CC=C(C(=O)O)[C@H](c3ccccc3F)N2S(=O)(=O)c2ccc(C)cc2)c1 was read as BAZ2B block 79µM*, JMJD2A Tudor -6%, HP1b binding inh 53%, TDP1 block -2% and Six1-Eya2 blk 5.
For CN1CCN(C2(CNC(=O)c3ccc([N+](=O)[O-])cc3)CCCCC2)CC1 the results were BAZ2B block 14%, JMJD2A Tudor -9%, HP1b binding inh 40% and TDP1 block -4%.
For CC(C)N1C(=O)/C(=C/c2nc3ccccc3c(=O)n2-c2ccccc2)c2ccccc21 the results were BAZ2B block 35µM*, JMJD2A Tudor 20µM*, CtBP-E1A inh -16, HP1b binding inh 25µM*, TDP1 block 8% and Six1-Eya2 blk inconclusive.
Screening Cc1ccc(C(=O)c2nc3c(n2O)CCCC3)cc1 returned BAZ2B block 5%, JMJD2A Tudor 35µM*, CtBP-E1A inh -1, HP1b binding inh -2%, TDP1 block 8% and Six1-Eya2 blk -12.
For CCOC(=O)c1sc(NC(=O)C2CCCO2)c(C(=O)OCC)c1C (stereo not drawn) the results were BAZ2B block 56µM*.
Screening CCOC(=O)Cc1csc(SCn2nnc3ccccc3c2=O)n1 returned BAZ2B block 29%, JMJD2A Tudor 1%, CtBP-E1A inh -4, HP1b binding inh 53%, TDP1 block 3% and Six1-Eya2 blk -1.
For CO/N=C(/C(=O)NC1C(=O)N2C(C(=O)O)=C(CSc3nc(=O)c(O)nn3C)CSC12)c1csc(N)n1 (stereo not drawn) the results were TDP1 block 7.1µM*.
For COc1ccc(C2C(=O)N(C3CCCCCC3)CC(=O)N2CCc2ccc(OC)c(OC)c2)cc1 (stereo not drawn) the results were BAZ2B block -11%, JMJD2A Tudor -29%, HP1b binding inh 29% and TDP1 block 13%.
For O=C(C1CCC(Cn2c(=O)c3sccc3n(Cc3cccc(F)c3)c2=O)CC1)N1CCOCC1 (stereo not drawn) the results were BAZ2B block -33%, JMJD2A Tudor -21%, HP1b binding inh -13% and TDP1 block 8%.
For O=[N+]([O-])c1ccc2nc(SCc3ccccc3Cl)sc2c1 the results were BAZ2B block -38%, JMJD2A Tudor inconclusive, CtBP-E1A inh -10, HP1b binding inh -10%, TDP1 block 8% and Six1-Eya2 blk -26.
`O=C(Nc1c2c(nn1-c1ccc(F)cc1)CS(=O)C2)c1ccc2c(c1)OCO2` (stereo not drawn) gave BAZ2B block -3%, JMJD2A Tudor 89µM*, CtBP-E1A inh 4, HP1b binding inh 2%, TDP1 block 2% and Six1-Eya2 blk 5.
`O=C(O)CO` gave TDP1 block 8%.
